Screening data deposited in PubChem by National Center for Advancing Translational Sciences (NCATS).
Most compounds without a hit are left out; they make up all but 4.8% or so of the library.
15-hLO inh: 15-hLO (ALOX15) enzyme inhibition; P16050; 74,000 compounds, 1.4% hits; purified 15hLO-1, xylenol orange hydroperoxide absorbance; Potency, µM (doses to about 57.1 µM), without a hit: top-dose activity change, negative = inhibition, most hits filed as inhibitors; further: on the % scale 0 is the no-effect control and ±100 the full control effect; nearly all actives have a fitted effect of over 55% in size
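Compounds were preincubated 15 min at room temperature with 40 nM purified human enzyme (25 mM Hepes pH 7.5, 0.01% Triton X-100); 50 uM arachidonic acid reacted 6 min. Fe-xylenol orange detection, 30 min, absorbance ratio 573/405 nm.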
Casp7 inh: blocks human caspase-7 allosterically or competitively; P55210; recombinant caspase-7, Ac-DEVD-AFC fluorescence rate; Potency, µM (series often up to 57.5 µM), inactives show at the top dose activity change, negative = inhibition, usual class: inhibitors; 75,000 compounds, 0.02% hits; active means well fitted inhibition curve with a large enough effect in the main read-out, with a control signal flat, not every such curve was filed as active; inconclusive means small, poorly fitted or top-dose-only effect, or a change in a side signal; further: % of control where 0% means no effect
ERK AVP block: vasopressin-driven ERK pathway inhibition; HEK293-V1b, vasopressin-stimulated pERK AlphaScreen; Potency, µM (top dose mostly 57.5 µM), for inactives: at the top dose activity, negative = inhibition, usual class: inhibitors; 72,000 compounds, 0.99% hits; further: on the % scale 0 is the no-effect control and ±100 the full control effect; nearly all actives have a fitted effect of over 55% in size
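Overnight-seeded V1b-HEK293 cells in 1% FBS got compound, then vasopressin (25 nM final, 5 min, 37C), then lysis buffer. AlphaScreen detection of phospho-ERK; activity normalized to basal and full-stimulation controls.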
HEK293 cAMP cs: raises cAMP in parental HEK293 cells, TSHR agonist counter-screen | Potency, µM (series often up to 57.1 µM), without a hit: at the highest dose activation, usual class: activators | parental HEK293 CNG cAMP sensor, membrane potential fluorescence | 73,000 compounds, 2.5% hits; further: % of control where 0% means no effect; nearly all actives have a fitted effect of over 55% in size
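Parental HEK 293 cells stably expressing a modified CNG channel (no TSHR) report cAMP rise as membrane depolarization. Membrane potential dye with 100 uM RO 20-1724 was loaded for 60 min at room temperature, then compound added for 30 min; fluorescence read at 590 nm.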
Caspase-1 inhib: blocks human caspase-1 allosterically or competitively. Caspase-1 enzyme, Ac-WEHD-AFC fluorogenic rate. Potency, µM (top dose mostly 57.5 µM), for inactives: at the top dose activity change, negative = inhibition, actives largely listed as inhibitors. 75,000 compounds, 0.03% hits;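 further: plate controls were vehicle for no effect and no substrate for full effect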
TSHR ag: TSH receptor (human) agonism; P16473; HEK293-CNG-TSHR cells (CNG channel as cAMP sensor), membrane potential dye, cAMP; 73,000 compounds, 0.48% hits; AID 926; Potency, µM (highest dose often 57.1 µM), for inactives: top-dose activation, actives largely listed as activators; active means well fitted activation curve with a large enough effect in the main read-out, with a control signal flat, not every such curve was filed as active; inconclusive means small, poorly fitted or top-dose-only effect, or a change in a side signal; inactive means no such curve, though single readings can be large or run the other way; % of control where 0% means no effect;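 further: the control signal comes from parental cells without the receptor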
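cAMP rise detected as CNG-channel membrane depolarization by fluorescent dye (emission 590 nm), 30 min after compound, following 60 min dye loading containing 100 uM RO 20-1724 at room temperature. Cells: TSHR/CNG HEK 293, with parental CNG HEK 293 as control.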
Active calls of the source: *; ? = inconclusive; · = no result given; [ ] = remark or other dose. Unless noted, the call rests on the fitted dose curve; in most records, active means well fitted curve in the direction sought with a large enough effect; inconclusive means small, poorly fitted or top-dose-only effect, or another doubt; inactive means no such curve, though single readings can be large; an effect the other way counts as inactive or inconclusive. Potency means the concentration at half of the fitted maximal effect.

SMILES | 15-hLO inh | Casp7 inh | ERK AVP block | HEK293 cAMP cs | Caspase-1 inhib | TSHR ag
COC(=O)c1ccc(-n2nnnc2SCc2ccccc2OC)cc1 | -7.6% | -2.1% | 72.3% | 15.8µM* | -2.9% | ?
CC(C)C[C@@H](CC(=O)N[C@@H](CCCN)CC(=O)N[C@@H]1CCNC[C@H]1C(=O)N[C@H](CC(=O)N[C@@H](CCC(=O)O)CC(=O)O)CC(C)C)NC(=O)[C@@H]1CNCC[C@H]1N | · | · | · | 0.7% | · | 2.8%
CCOC(=O)c1c(NC(=O)OC)sc2c1CCC2 | -13.1% | -0.1% | -0.5% | 22.5% | -0.1% | ·
O=C(/C=C/c1ccc(O)cc1)c1cccs1 | ? | -7.7% | 15.8µM* | · | -3.1% | ·
COc1ccc(C(=O)N2CCC[C@@]3(CCN(Cc4cc(C(F)(F)F)cc(C(F)(F)F)c4)C3)C2)cc1 | -11.8% | -5.2% | 1.0% | -6.1% | -6.9% | -3.5%
CCOC(=O)C1=C(C)Nc2nc(SC)nn2C1c1ccc(C(=O)OC)cc1 (stereo not given) | 13.7% | 0.5% | 13.7% | 12.5% | -0.5% | 15.8µM*
COC(=O)[C@H](Cc1ccccc1)NC(=O)[C@H]1C[C@@H]1[C@H](NC(=O)OCc1ccccc1)c1ccccc1 | -3.0% | -2.7% | -14.3% | 15.8µM* | -3.2% | ?
COc1ccc(CNc2nc(-c3cccc(C#N)c3)nc3ccccc23)c(OC)c1 | 6.8% | -7.9% | 4.4% | ? | -7.1% | ?
CS(=O)(=O)N1CCC2(CC1)CN(C(=O)Nc1ccccc1)C2 | 0.501µM* | -2.0% | -5.8% | -4.4% | -2.3% | 5.1%
O=C(N1CCN(c2ccccn2)CC1)N1c2ccccc2Sc2ccccc21 | -1.2% | -2.0% | -16.6% | 24.5% | -0.5% | ·
Cc1ccc(C(=O)Nc2c3c(nn2C(C)(C)C)CS(=O)(=O)C3)cc1C | 9.4% | -0.8% | -14.2% | 12.4% | 0.3% | 10.5%
Cc1ccccc1NC(=O)c1nc[nH]c1C(=O)NCc1ccccc1 | 22.6% | -5.5% | 25.1µM* | 9.2% | -0.6% | -22.4%
COc1ccc2nc(N3CCCC3)c(C#N)cc2c1 | ? | ? | 76.0% | 4.7% | · | 11.1%
CCN1c2ccccc2-c2nc3ccccc3n2C1c1ccncc1 (stereo not given) | -1.4% | -12.6% | 19.4% | 20µM* | -14.5% | ?
c1ccc2c(c1)Cc1cc3ccccc3nc1-2 | · | -3.7% | 12.6µM* | 20µM* | -2.3% | ?
O=C(OCC1OC(OC(=O)c2cc(O)c(O)c(OC(=O)c3cc(O)c(O)c(O)c3)c2)[C@@H](OC(=O)c2cc(O)c(O)c(OC(=O)c3cc(O)c(O)c(O)c3)c2)C(OC(=O)c2cc(O)c(O)c(OC(=O)c3cc(O)c(O)c(O)c3)c2)C1OC(=O)c1cc(O)c(O)c(OC(=O)c2cc(O)c(O)c(O)c2)c1)c1cc(O)c(O)c(OC(=O)c2cc(O)c(O)c(O)c2)c1 (stereo not given in full) | 0.501µM* | ? | 12.6µM* | · | ? | ·
COc1cccc(Nc2ncc3nc(CCc4ccccc4)c(=O)n(CCC#N)c3n2)c1 | -0.1% | ? | -3.6% | ? | · | ?
O=C(Nc1cccc(-c2nc3cc(Cl)ccc3o2)c1)C1CCCO1 (stereo not given) | -4.3% | -2.9% | 20µM* | 11.2% | -1.9% | 3.3%
COCCn1c(SCc2csc(-c3ccccc3)n2)nc2ccccc21 | -4.8% | -3.2% | 25.1µM* | 31.6µM* | -2.5% | ?
Brc1ccc(C2=Nn3c(nnc3-c3n[nH]c4c3CCC4)SC2)cc1 | 16.9% | 0.5% | -7.4% | 12.6µM* | -0.5% | ?
CCOC(=O)c1cc(C)sc1N1C(=O)C2C3C=CC(C3)C2C1=O (stereo not given) | 9.7% | -1.3% | 1.2% | 6.7% | 0.3% | 2µM*
O=C(CSc1ncnc2c1oc1ccccc12)N1CCCc2ccccc21 | ? | -1.1% | ? | 31.6µM* | -0.9% | ?
O=C(CN1CCCN(Cc2ccc(F)cc2Cl)C1=O)NCc1ccccc1 | -2.5% | -2.2% | 14.0% | 8.9% | 1.0% | 25.1µM*
COc1ccccc1-c1cc(NCc2ccccc2)ncn1 | -22.4% | -2.8% | ? | ? | -4.4% | ?
CCOC(=O)C1CCN(S(=O)(=O)c2cccc(-c3cn4cccc(C)c4n3)c2)CC1 | -8.3% | -7.7% | 20µM* | ? | -6.2% | ?
O=C(Nc1ccc2nc(-c3ccc(Br)o3)[nH]c2c1)c1cccs1 | -28.2% | -4.4% | ? | 23.3% | -6.2% | 14.5%
CN(C)c1ncc2nc(CCc3ccccc3)c(=O)n(-c3ccccc3)c2n1 | ? | ? | 72.8% | ? | · | ?
O=c1/c(=C\c2ccc3c(c2)OCO3)sc2n1CCCN=2 | ? | 1.8% | 10µM* | 23.9% | -2.6% | 4.9%
